Hits are enriched below; roughly 3.6% of the tested compounds scored in any of these assays.
BJeLR lethal = BJeLR cell viability loss; BJeLR (HRASV12) viability, CellTiter-Glo ATP luminescence, 48 h; inhibition, % (concentration not given with the values); actives 0.17% (n = 300,000); AID 1554; in the data active = inhibition above about 50%; inconclusive = no clear call, values can overlap the other calls
Anthrax LF prot = blocks Bacillus anthracis lethal factor protease | actives 0.12% (n = 360,000) | P15917 | inhibition, % at 10 µM | multiplex microsphere protease cleavage assay, LF
Target sequence (P15917 whole entry, looked up): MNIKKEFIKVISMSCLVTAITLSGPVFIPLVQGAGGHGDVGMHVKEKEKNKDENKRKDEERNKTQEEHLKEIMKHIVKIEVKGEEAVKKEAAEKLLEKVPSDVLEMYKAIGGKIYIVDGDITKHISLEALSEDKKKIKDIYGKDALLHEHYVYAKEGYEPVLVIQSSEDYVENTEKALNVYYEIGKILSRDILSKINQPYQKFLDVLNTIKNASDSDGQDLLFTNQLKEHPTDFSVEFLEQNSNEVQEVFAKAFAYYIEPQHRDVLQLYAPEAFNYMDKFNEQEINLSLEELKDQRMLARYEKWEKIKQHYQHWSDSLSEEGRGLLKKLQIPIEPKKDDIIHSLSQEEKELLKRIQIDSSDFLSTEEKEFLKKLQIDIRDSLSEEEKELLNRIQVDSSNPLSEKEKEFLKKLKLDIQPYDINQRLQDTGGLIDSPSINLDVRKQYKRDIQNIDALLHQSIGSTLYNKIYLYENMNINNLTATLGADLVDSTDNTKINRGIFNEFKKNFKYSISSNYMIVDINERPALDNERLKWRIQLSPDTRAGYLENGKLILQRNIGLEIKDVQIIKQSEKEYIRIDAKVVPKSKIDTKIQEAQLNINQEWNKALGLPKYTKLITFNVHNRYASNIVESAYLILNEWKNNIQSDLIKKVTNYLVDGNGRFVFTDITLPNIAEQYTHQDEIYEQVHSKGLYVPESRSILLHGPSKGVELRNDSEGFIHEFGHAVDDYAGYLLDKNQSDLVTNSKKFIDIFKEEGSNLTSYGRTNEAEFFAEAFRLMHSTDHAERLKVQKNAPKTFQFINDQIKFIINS
BoNT F protease = inhibitors of Botulinum neurotoxin F light chain protease; inhibition, % at 10 µM; Multiplex microsphere protease cleavage assay, flow cytometry; actives 0.22% (n = 360,000); AID 588497; in the data active = inhibition above about 35%, passing the limit was not always enough; inconclusive = no clear call, values can overlap the other calls
BoNT A protease = BoNT A light chain protease inhibition; multiplex microsphere protease substrate cleavage, flow cytometry; inhibition, % at 10 µM; actives 0.17% (n = 360,000)
SARS 3CLpro inh = SARS-CoV 3CLpro protease inhibition; actives 0.14% (n = 290,000); recombinant SARS-CoV 3CLpro, quenched FRET peptide cleavage; P0C6X7; inhibition, % at 6 µM; in the data active = inhibition above about 12%
Bead autofluor = compound fluorescence in toxin protease inhibitor counterscreen | fluorescence intensity (test concentration not listed) | actives 3.1% (n = 360,000) | compound autofluorescence counterscreen, microsphere flow cytometry; stronger effect = higher value; in the data active = fluorescence intensity above about 16000; inconclusive = no clear call, values can overlap the other calls
Numbers stand for hits; n = inactive; u = inconclusive; x = not tested or not shown. Rule as the data show it, unless noted: active = inhibition above about 30%; inconclusive = no clear call, values can overlap the other calls; inactive = below that.

SMILES	BJeLR lethal	Anthrax LF prot	BoNT F protease	BoNT A protease	SARS 3CLpro inh	Bead autofluor
Cc1cccc(N2CCN(S(=O)(=O)c3ccc4c(c3)CCN4C(=O)CCC(=O)O)CC2)c1C	x	n	n	n	n	24315
O=C(/C=C/c1ccc(Cl)c(Cl)c1)NC1=NCCS1	n	n	n	n	n	n
CC(C)(C)NCC(O)COc1c(F)cc(Br)cc1F (stereo unspecified)	n	n	n	n	n	22894
Cc1cc(Cl)c(OCCCNCc2ccccc2)c(Br)c1	n	n	n	n	n	n
Cc1nc(N2CCN(Cc3ccccc3)CC2)nc2c1C(=O)CC(c1ccco1)C2 (stereo unspecified)	x	n	n	n	n	17519
Cc1ccc(N(CC(=O)N2CCOCC2)S(C)(=O)=O)cc1C	n	n	n	u	n	20113
O=C(NCc1ccco1)c1cc(-c2ccco2)on1	n	n	n	u	n	16474
Cc1ccc(S(=O)(=O)Nn2c(O)c(C=C3N=c4ccccc4=N3)sc2=S)cc1	n	n	n	n	n	n
O=C(COc1ccc(Cl)cc1)Nc1ccc(C(=O)NCc2cccnc2)cc1	87	n	n	n	n	n
CCOC(=O)C1=C(C)Nc2ncnn2C1/C=C/c1ccccc1 (stereo unspecified)	n	n	n	n	n	20063
O=C(Cn1ccc2ccccc2c1=O)NCCC(=O)Nc1ccc2c(c1)OCCO2	n	n	n	u	n	20380
CC1CCN(C(=O)C2CCN(S(=O)(=O)c3ccc(-n4cnnn4)cc3)CC2)CC1	n	n	n	n	n	n
O=C(CCC(=O)OCC(F)(F)C(F)F)Nc1ccccc1F	n	n	n	n	n	n
O=C(COC(=O)CCc1ccccc1)Nc1ccc(F)cc1Cl	n	n	n	n	n	n
CCN(CC)CCCNC(=O)c1ccc(OCC(=O)Nc2ccccc2C(F)(F)F)c(OC)c1	n	n	n	n	n	n
Cc1nc2c(OCc3ccc(Cl)cc3)cccn2c1N(C)C(=O)CCC1CCCC1	x	n	n	n	x	n
N#Cc1c(N)nc(SCC(=O)C23CC4CC(CC(C4)C2)C3)c(C#N)c1-c1ccc(Cl)cc1	n	n	n	n	n	n
CC(NC(=O)CSc1ncnc2nc[nH]c12)c1ccccc1 (stereo unspecified)	n	n	n	n	n	21770
Cc1ccc(OCCn2cc(/C(N)=N/O)c3ccccc32)cc1C	n	n	n	n	n	17016
CC1(C)CC(=O)C(C(C2=C(O)CC(C)(C)CC2=O)c2cccc(O)c2)C(=O)C1 (stereo unspecified)	x	n	n	u	n	20599
CCCn1c(=O)c2c(nc3n2CCS3)n(C)c1=O	n	n	n	n	n	n
Cc1c(C(=O)O)oc2c1/C(=N\O)CCC2	n	n	n	n	n	n
O=C(NNc1nc(-c2ccccc2)cs1)c1ccccc1	n	n	n	n	n	22139
CN1CCN(C(=O)CCCN2C(=O)/C(=C/c3cccc(Br)c3)SC2=S)CC1	90	n	n	n	n	n
CCOC(=O)c1ccc(NC(=O)N2CCCCCC2)cc1	n	n	n	n	n	n
SMILES	BJeLR lethal	Anthrax LF prot	BoNT F protease	BoNT A protease	SARS 3CLpro inh	Bead autofluor
O=C(c1cccs1)N1CCCc2ccccc21	n	n	n	n	n	n
CS(=O)(=O)N1CCc2cc(C(=O)N3CCCC3)ccc21	n	n	n	n	n	n
CC(=O)c1ccc(NC(=O)c2ccc(NC(=O)c3ccco3)cc2)cc1	n	n	n	n	n	n
CC1(C)CC(=O)C2=C(C1)N(Cc1ccc(F)cc1)C(=O)C2(NC(=O)c1cccnc1)C(F)(F)F (stereo unspecified)	n	n	n	u	n	20986
Cc1ccc(-c2cn3cccnc3n2)cc1NC(=O)c1c(-c2ccccc2Cl)noc1C	n	n	n	n	n	n
COc1cccc(NC(=O)c2cccc(C(=O)Nc3cccc(OC)c3)n2)c1	n	n	n	n	n	n
COc1ccc(-c2cn3c(C)c(C(=O)NC(C)(C)C)sc3n2)cc1	n	n	n	n	n	n
Cc1nc2cc(-c3cccc(F)c3)nn2c(C)c1CCC(=O)N1CCC2(CC1)OCCO2	n	u	n	u	n	u
COc1ccc(NC(C)=O)cc1NC(=O)CSc1nnc(-c2ccccc2)n1N	n	n	n	n	n	n
CNC(=O)NC(=O)C(OC(=O)CCNS(=O)(=O)c1ccccc1)c1ccccc1 (stereo unspecified)	n	n	n	n	n	18283
COC(=O)c1cc(-c2ccccc2)sc1NC(=O)CN1C(=O)c2ccccc2C1=O	n	n	n	u	n	23511
CC(=O)c1ccc(NC(=O)C2CC(=O)N(Cc3ccccc3)C2)cc1 (stereo unspecified)	n	n	n	n	n	17232

Screening results deposited in PubChem BioAssay by several laboratories.
